Assay [1] can be described thus: Nuclear factor erythroid 2-related factor 2/antioxidant responsive element (Nrf2/ARE) small molecule agonists: qHTS cell viability counter screen in human keratinocytes (AID 1919968; active = well fitted curve in the direction sought with a large enough effect in the repeat runs; an effect the other way counts as inactive or inconclusive; also: nearly all actives have a fitted effect of over 55% in size). Put shortly: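 KeratinoSens HaCaT cells, 1,500/well, preincubated 5 h, then exposed to compounds in DMSO for 23 h at 37 C/5% CO2. Viability read as CellTiter-Fluor fluorescence after 1 h, in the same wells as the ARE-luciferase read.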

A short description of assay [2]: Nuclear factor erythroid 2-related factor 2/antioxidant responsive element (Nrf2/ARE) small molecule agonists: luciferase reporter gene qHTS assay in human keratinocytes (AID 1919969). Also: nearly all actives have a fitted effect of over 35% in size. Also: potency is read from the fitted curve at half-maximal effect. In general terms: A reporter such as luciferase makes a cellular process visible.
Assay [3] has as its target Gonadotropin-releasing hormone receptor (Homo sapiens) (UniProt P30968). Put plainly: Human gonadotropin-releasing hormone receptor (GnRHR) small molecule agonists, calcium flux assay in GnRHR-HEK293 cells (AID 1920063). Also: nearly all actives have a fitted effect of over 35% in size. The essentials:
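HEK293 cells stably expressing human GnRHR were dye-loaded for 1 h at 37 C. Compound was added in agonist mode and fluorescence (Ex/Em 480/540) recorded kinetically for 3 min. Fifteen concentrations, triplicates.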
In general terms: Calcium assays in cells follow changes in intracellular calcium, usually with a dye or a luminescent sensor.

For assay [4], the target named is KiSS-1 receptor (Homo sapiens) (UniProt Q969F8). In words: Human kisspeptin (KISS1R) small molecule agonists, calcium flux assay in KISS1R-HEK293 cells (AID 1920064; active = well fitted curve in the direction sought with a large enough effect in the repeat runs; an effect the other way counts as inactive or inconclusive). The essentials: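 HEK293 cells stably expressing human KISS1R were loaded with calcium dye for 1 h at 37 C, then given compound; fluorescence (Ex/Em 480/540) was read kinetically for 3 min. Fifteen concentrations, triplicate.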

A short description of assay [5]: G protein-coupled receptor (GPCR) small molecule agonists, calcium flux assay: HEK293 wild type cell line counter screen (AID 1920065). Put shortly: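 Wild-type HEK293 cells plated 18 h, loaded with calcium dye 1 h at 37 C, then compounds added in agonist mode (ATP as positive control). Kinetic fluorescence Ex/Em 480/540 recorded 3 min at 1 sec intervals; 15 concentrations, triplicate.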

Assay [6] is described as follows: p53 small molecule agonists, cell-based qHTS assay with human liver microsomes (AID 1963577). Also: potency is read from the fitted curve at half-maximal effect.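 As to activation: p53 response element beta-lactamase reporter cells with liver microsomes plus NADPH.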 Put shortly: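 Reporter activation was measured by LiveBLAzer fluorescence intensity in p53RE-bla cells, which had been exposed to compounds for 16 h at 37 C alongside 0.5 mg/mL human liver microsomes and 0.5 mg/mL NADPH (final concentrations).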
On the technique in general: Quantitative high-throughput screening tests each substance at several concentrations.

The nature of assay [7]: p53 small molecule agonists, cell-based qHTS assay with human liver microsomes: qHTS cell viability counter screen (AID 1963579). Also: nearly all actives have a fitted effect of over 45% in size. Put shortly: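 HLM-supplemented (0.5 mg/mL final) and NADPH-supplemented (0.5 mg/mL final) p53RE-bla cultures, 4,000 cells per well, were dosed with compounds in DMSO for 16 h at 37 C; luminescent ATP detection (CellTiter-Glo, 30 min, room temperature) quantified surviving cells.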

Assay [8] in a line: p53 small molecule agonists, cell-based qHTS assay with rat liver microsomes: qHTS cell viability counter screen (AID 1963580). Also: nearly all actives have a fitted effect of over 45% in size. Put shortly:
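In HCT-116 cells carrying a p53 response element-bla reporter, compounds were metabolically activated in situ by rat liver microsomes with NADPH over 16 h. Cell ATP content then served as the cytotoxicity measure.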

The nature of assay [9]: p53 small molecule agonists, cell-based qHTS assay: qHTS cell viability counter screen (AID 1963581). Also: nearly all actives have a fitted effect of over 45% in size. The essentials: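 p53RE-bla HCT-116 cells, compounds added 5 h after plating and incubated 16 h at 37 C. Cytotoxicity measured in the same wells as intracellular ATP by CellTiter-Glo luminescence after 30 min at room temperature.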
Assay [10] can be described thus: p53 small molecule agonists, cell-based qHTS assay (AID 1963582; active = well fitted activation curve with a large enough effect in the signal ratio in the repeat runs, not every such curve was filed as active; the % refers to the signal ratio). The essentials: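 p53RE-bla reporter cells, compounds added in DMSO after 5 h plating, incubated 16 h at 37 C. Beta-lactamase read via 2 h room-temperature LiveBLAzer B/G FRET substrate, fluorescence intensity.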
For assay [11], the target named is 5-hydroxytryptamine receptor 2A (Homo sapiens) (UniProt P28223). Put plainly: 5-hydroxytryptamine receptor 2A (HTR2A) small molecule antagonists, cell-based qHTS assay (AID 1963586). Also: nearly all actives have a fitted effect of over 45% in size. The essentials:
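Antagonist-mode intracellular calcium assay: DOI (4 nM) added after 5 min compound pre-incubation at room temperature to dye-loaded HTR2A-CHO cells. Fluorescence followed for 3 min, sampled every second.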

The target in assay [12] is Muscarinic acetylcholine receptor M1 (Homo sapiens) (UniProt P11229). Put plainly: Cholinergic receptor muscarinic 1 (CHRM1) small molecule antagonists, cell-based qHTS assay (AID 1963588). Also: nearly all actives have a fitted effect of over 40% in size. Also: potency is read from the fitted curve at half-maximal effect. Put shortly:
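CHRM1-CHO calcium-flux assay, antagonist mode. Cells were seeded 18 h, dye-loaded 1 h at 37 C and given compound for 5 min at RT, then acetylcholine was added at 50nM. FDSS fluorescence was read 3 min; 15 concentrations, three runs.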

Assay [13] shares this target. In words: Cholinergic receptor muscarinic 1 (CHRM1) small molecule agonists, cell-based qHTS assay (AID 1963589). Also: nearly all actives have a fitted effect of over 35% in size. The essentials:
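CHO cells stably expressing human CHRM1 were loaded with calcium dye for 1 h at 37 C, then compound was added in agonist mode. Intracellular calcium fluorescence was followed kinetically at 1 s intervals. Fifteen concentrations were tested in three independent runs.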

The nature of assay [14]: cAMP Responsive Elements (CRE) small molecule agonists, cell-based qHTS assay (AID 1963590). The essentials: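 CRE-bla HEK 293T cells, 2,000/well in DMEM with 10% dialyzed FBS and 25 mM HEPES, pre-incubated 18 h at 37 C, then exposed to compound 3 h at 37 C. Beta-lactamase reporter read with LiveBLAzer B/G FRET substrate after 2 h at room temperature.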
A short description of assay [15]: cAMP Responsive Elements (CRE) small molecule antagonists, cell-based qHTS assay (AID 1963591; active = well fitted inhibition curve with a large enough effect in the signal ratio in the repeat runs, not every such curve was filed as active; the % refers to the signal ratio). Put shortly: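 CRE-bla HEK293T cells plated 18 h, then given compound plus NKH477 at 0.25 uM final for 3 h at 37C. Beta-lactamase reporter read with LiveBLAzer B/G FRET substrate after 2 h at room temperature.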
The target of assay [16] is Beta-2 adrenergic receptor (Homo sapiens) (UniProt P07550). In words: Adrenergic beta2 receptor (ADRB2) small molecule antagonists, cell-based qHTS assay (AID 1963592). Also: series mostly up to about 92 µM; nearly all actives have a fitted effect of over 50% in size. The essentials:
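Cells (CHO, stable ADRB2 overexpression) incubated 18-20hr at 37C; compounds added from DMSO; agonist mix (1nM isoproterenol, 100uM IBMX, 25uM Ro-20-1724) added; 0.5hr RT; d2-cAMP and anti-cAMP-cryptate added; 1hr RT; 665/615 nm read.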

For assay [17], the target named is D(2) dopamine receptor (Homo sapiens) (UniProt P14416). In words: Dopamine D2 receptor (DRD2) small molecule antagonists, cell-based qHTS assay (AID 1963595; active = well fitted inhibition curve with a large enough effect in the signal ratio in the repeat runs, with a control signal flat; the % refers to the signal ratio). The essentials: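 HEK293 cells stably expressing DRD2 were preincubated with 0.1 mM Ro20-1724, then with compound for 10 min at room temperature. Cells were stimulated with 200 nM NKH477 plus 12 nM quinpirole for 30 min, and cAMP was read by HTRF.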

For assay [18], the target named is 5-hydroxytryptamine receptor 2A (Homo sapiens) (UniProt P28223). Put plainly: 5-hydroxytryptamine receptor 2A (HTR2A) small molecule agonists, cell-based qHTS assay (AID 1963587). Also: nearly all actives have a fitted effect of over 30% in size. The essentials: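 HTR2A-CHO cells, plated 18 h at 37 C/5% CO2, dye-loaded 1 h at 37 C; compounds in DMSO added by pin tool (agonist mode). Intracellular calcium flux read as kinetic fluorescence on FDSS over 2 min at 1 s intervals.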

Assay [19] deals with D(2) dopamine receptor (Homo sapiens) (UniProt P14416). In words: Dopamine D2 receptor (DRD2) small molecule agonists, cell-based qHTS assay (AID 1963594). Also: nearly all actives have a fitted effect of over 35% in size. Put shortly:
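HEK293 cells stably expressing DRD2 were cultured 24 h at 37 C, then given Ro20-1724 (0.1 mM final) and compounds for 10 min at room temperature. NKH477 (200nM) was then added for 30 min. cAMP was read by HTRF.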

Assay [20] is described as follows: p53 small molecule agonists, cell-based qHTS assay with rat liver microsomes (AID 1963578). The essentials:
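Compound in DMSO added to p53RE-bla cells 5 h post-plating; rat microsomes/NADPH 0.5 mg/mL final; 16 h, 37 C; LiveBLAzer 2 h RT.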

Inconclusive results are not listed. Activity calls are given as the source filed them. Unless noted, calls follow the shape of the full dose curve.

Chain of Beta-2 adrenergic receptor (Homo sapiens) (P07550 whole entry, looked up): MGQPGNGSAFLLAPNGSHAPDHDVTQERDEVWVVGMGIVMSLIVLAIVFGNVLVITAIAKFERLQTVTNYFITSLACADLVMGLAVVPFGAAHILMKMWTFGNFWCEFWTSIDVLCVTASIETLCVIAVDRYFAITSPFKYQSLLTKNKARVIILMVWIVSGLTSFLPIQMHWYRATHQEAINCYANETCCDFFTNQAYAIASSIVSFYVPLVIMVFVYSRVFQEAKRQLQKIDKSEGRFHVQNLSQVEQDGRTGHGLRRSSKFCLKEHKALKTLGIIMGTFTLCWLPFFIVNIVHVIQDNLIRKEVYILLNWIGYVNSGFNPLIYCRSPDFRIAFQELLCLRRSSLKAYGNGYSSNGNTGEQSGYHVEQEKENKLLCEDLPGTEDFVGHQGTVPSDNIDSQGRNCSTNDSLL
Chain of Gonadotropin-releasing hormone receptor (Homo sapiens) (P30968 whole entry, looked up): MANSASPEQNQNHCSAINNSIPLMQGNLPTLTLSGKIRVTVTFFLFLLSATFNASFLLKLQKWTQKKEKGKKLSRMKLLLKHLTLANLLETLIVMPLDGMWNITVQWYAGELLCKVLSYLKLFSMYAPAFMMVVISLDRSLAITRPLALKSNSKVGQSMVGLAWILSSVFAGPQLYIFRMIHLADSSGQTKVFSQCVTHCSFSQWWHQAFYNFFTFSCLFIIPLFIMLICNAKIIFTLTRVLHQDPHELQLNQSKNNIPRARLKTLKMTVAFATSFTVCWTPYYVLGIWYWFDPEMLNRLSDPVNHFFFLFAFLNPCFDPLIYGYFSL
Chain of KiSS-1 receptor (Homo sapiens) (Q969F8 whole entry, looked up): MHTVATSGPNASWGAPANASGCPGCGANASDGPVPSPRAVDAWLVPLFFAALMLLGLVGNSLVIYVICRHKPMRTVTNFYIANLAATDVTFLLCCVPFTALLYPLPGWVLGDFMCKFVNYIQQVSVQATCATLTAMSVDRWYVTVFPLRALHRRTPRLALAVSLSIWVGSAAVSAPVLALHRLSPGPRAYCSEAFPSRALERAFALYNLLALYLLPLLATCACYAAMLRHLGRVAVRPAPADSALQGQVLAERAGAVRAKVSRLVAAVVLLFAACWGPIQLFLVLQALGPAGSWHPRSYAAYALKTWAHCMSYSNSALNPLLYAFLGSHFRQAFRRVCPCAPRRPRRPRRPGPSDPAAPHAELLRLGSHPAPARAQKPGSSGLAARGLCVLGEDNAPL
Chain of Muscarinic acetylcholine receptor M1 (Homo sapiens) (P11229 whole entry, looked up): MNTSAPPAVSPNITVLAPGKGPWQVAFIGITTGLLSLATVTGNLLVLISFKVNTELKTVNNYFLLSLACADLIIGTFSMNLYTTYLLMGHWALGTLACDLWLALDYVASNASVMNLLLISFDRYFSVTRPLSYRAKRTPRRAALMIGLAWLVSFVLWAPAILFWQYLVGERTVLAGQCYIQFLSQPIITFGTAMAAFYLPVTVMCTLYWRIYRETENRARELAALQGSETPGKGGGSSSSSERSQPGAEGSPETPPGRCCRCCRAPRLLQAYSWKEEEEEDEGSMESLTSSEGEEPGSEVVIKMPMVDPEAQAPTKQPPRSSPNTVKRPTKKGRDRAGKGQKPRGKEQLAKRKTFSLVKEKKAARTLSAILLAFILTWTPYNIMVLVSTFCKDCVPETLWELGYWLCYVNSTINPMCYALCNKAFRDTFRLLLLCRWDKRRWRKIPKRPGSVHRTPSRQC
Chain of D(2) dopamine receptor (Homo sapiens) (P14416 whole entry, looked up): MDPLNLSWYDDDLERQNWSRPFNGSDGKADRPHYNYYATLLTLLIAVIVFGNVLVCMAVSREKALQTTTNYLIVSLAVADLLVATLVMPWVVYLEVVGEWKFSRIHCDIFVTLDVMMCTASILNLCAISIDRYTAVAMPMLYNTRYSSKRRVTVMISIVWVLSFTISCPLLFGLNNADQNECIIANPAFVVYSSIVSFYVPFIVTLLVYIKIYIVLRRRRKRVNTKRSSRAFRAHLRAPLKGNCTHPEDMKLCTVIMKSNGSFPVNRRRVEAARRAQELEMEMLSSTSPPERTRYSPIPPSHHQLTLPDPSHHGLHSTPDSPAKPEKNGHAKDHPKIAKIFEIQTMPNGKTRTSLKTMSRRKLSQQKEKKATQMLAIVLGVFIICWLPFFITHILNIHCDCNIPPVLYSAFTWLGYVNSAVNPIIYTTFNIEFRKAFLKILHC
Chain of 5-hydroxytryptamine receptor 2A (Homo sapiens) (P28223 whole entry, looked up): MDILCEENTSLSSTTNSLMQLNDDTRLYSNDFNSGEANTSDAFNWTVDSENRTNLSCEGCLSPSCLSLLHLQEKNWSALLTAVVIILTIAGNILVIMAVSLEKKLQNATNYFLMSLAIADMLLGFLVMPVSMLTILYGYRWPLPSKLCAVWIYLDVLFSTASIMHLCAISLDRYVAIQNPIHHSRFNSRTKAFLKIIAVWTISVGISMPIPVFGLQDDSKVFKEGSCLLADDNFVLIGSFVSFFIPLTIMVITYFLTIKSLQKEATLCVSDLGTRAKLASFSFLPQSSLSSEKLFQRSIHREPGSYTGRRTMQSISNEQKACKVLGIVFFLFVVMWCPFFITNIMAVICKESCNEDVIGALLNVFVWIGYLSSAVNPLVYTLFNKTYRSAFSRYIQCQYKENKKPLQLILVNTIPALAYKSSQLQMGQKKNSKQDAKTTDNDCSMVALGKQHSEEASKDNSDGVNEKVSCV

For the compound `O=C(O)C(F)(F)C(F)(F)C(F)(F)C(F)(F)C(F)(F)C(F)(F)C(F)(F)C(F)(F)C(F)(F)F`, the Potency result in [1], in assay [2], in [3], in [4], in assay [5] and in [6] was “inactive” in each case. For the same compound, the Potency result in assay [7], in assay [8], in assay [9], in [10], in assay [11] and in assay [12] was “inactive” each time. Besides, the Potency entry in [13], in assay [14], in assay [15], in assay [16] and in [17] was “inactive” throughout.
On to `Cc1ccccc1OP(=O)(Oc1ccccc1C)Oc1ccccc1C`, for which the Potency result in [1], in assay [3], in [4], in [5], in [8] and in [9] was “inactive” each time. The Potency entry in assay [11], in assay [18], in assay [12], in [13], in assay [15] and in assay [16] was “inactive” each time. Moreover, in assay [19], the Potency entry was “inactive”. For the same compound, the Potency in assay [2] is 48.8 µM (active); in assay [6], 1.83 µM (active).
Take `CCN(CCO)CCn1c(Cc2ccccc2)nc2c1c(=O)n(C)c(=O)n2C`: the Potency entry in [1], in assay [2], in [3], in [4], in [5] and in [20] was “inactive” throughout. The Potency result in assay [7], in [8], in assay [9], in assay [10], in [18] and in assay [12] was “inactive” throughout. Further, the Potency result in [13], in assay [16], in [19] and in [17] was “inactive” each time.
With `N#CC(Br)(Br)C(N)=O`, the Potency result in assay [1], in assay [2], in assay [3], in assay [4], in assay [5] and in assay [20] was “inactive” throughout. Also, the Potency entry in assay [7], in assay [8], in assay [9], in assay [10], in assay [18] and in assay [13] was “inactive” throughout. In addition, the Potency entry in [14] and in [19] was “inactive” throughout. The Potency in assay [12] was 0.0047 µM (active).
Consider `CCN(C(C)=O)c1cccc(-c2ccnc3c(C#N)cnn23)c1`, for which the Potency entry in assay [1], in [2], in assay [3], in [4], in assay [5] and in assay [20] was “inactive” in each case. Moreover, the Potency result in assay [7], in assay [8], in assay [9], in assay [10], in assay [14] and in assay [16] was “inactive” in each case. Besides, the Potency entry in [19] and in assay [17] was “inactive” throughout.
For `O=C(OC1CCCCC1)c1ccccc1C(=O)OC1CCCCC1`, the Potency entry in assay [1], in assay [2], in [3], in assay [4], in assay [5] and in assay [20] was “inactive” in each case. The Potency entry in assay [7], in assay [8], in assay [9], in assay [11], in [12] and in assay [13] was “inactive” each time. Also, the Potency result in assay [15] and in assay [16] was “inactive” each time.
With `Oc1ccc2c3c1O[C@H]1[C@@H](O)C=C[C@H]4[C@@H](C2)NCC[C@@]341`, the Potency entry in assay [1], in assay [2], in assay [3], in assay [4], in [5] and in assay [20] was “inactive” in each case. For the same compound, the Potency result in assay [8], in assay [9], in assay [10], in assay [18], in assay [12] and in [13] was “inactive” in each case. Besides, the Potency entry in assay [14], in [15], in [16], in assay [19] and in assay [17] was “inactive” each time.

Values taken from PubChem BioAssay (Tox21).
